Reference: PubChem BioAssay (NCI)
The panel holds about 83,000 compounds, 20% with a hit somewhere; the sample as a whole holds those more often.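 Assay: single dose, 48 h. Readout: percent growth (0 = no net growth; negative = cell death). Active: <10.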 Unmarked numbers belong to inactive results. Calls of active or inactive are those of the source.

What was measured:
Experiment in all cases: NCI-60 one-dose screen, 48 h (100 = growth as untreated, 0 = no growth, -100 = all killed)
Details in all cases: 10 µM unless noted
EKVX NSCLC = test system: EKVX NSCLC
SN12C renal = test system: SN12C renal
UO-31 renal = test system: UO-31 renal
TK-10 renal = test system: TK-10 renal
ACHN renal = test system: ACHN renal
CAKI-1 renal = test system: CAKI-1 renal
A498 renal = test system: A498 renal
CCRF-CEM leukemia = test system: CCRF-CEM leukemia
MOLT-4 leukemia = test system: MOLT-4 leukemia
SR leukemia = test system: SR leukemia
RPMI-8226 leukemia = test system: RPMI-8226 leukemia
OVCAR-8 ovarian = test system: OVCAR-8 ovarian
OVCAR-5 ovarian = test system: OVCAR-5 ovarian
OVCAR-4 ovarian = test system: OVCAR-4 ovarian
SK-OV-3 ovarian = test system: SK-OV-3 ovarian
IGROV1 ovarian = test system: IGROV1 ovarian
OVCAR-3 ovarian = test system: OVCAR-3 ovarian
HS 578T breast = test system: HS 578T breast
NCI/ADR-RES ovarian = test system: NCI/ADR-RES ovarian
T-47D breast = test system: T-47D breast

SMILES | growth (EKVX NSCLC) | growth (SN12C renal) | growth (UO-31 renal) | growth (TK-10 renal) | growth (ACHN renal) | growth (CAKI-1 renal) | growth (A498 renal) | growth (CCRF-CEM leukemia) | growth (MOLT-4 leukemia) | growth (SR leukemia) | growth (RPMI-8226 leukemia) | growth (OVCAR-8 ovarian) | growth (OVCAR-5 ovarian) | growth (OVCAR-4 ovarian) | growth (SK-OV-3 ovarian) | growth (IGROV1 ovarian) | growth (OVCAR-3 ovarian) | growth (HS 578T breast) | growth (NCI/ADR-RES ovarian) | growth (T-47D breast)
CC(=O)Oc1ccccc1C(=O)Nc1cc(C(C)C)ccc1C | 10.5% | 8.31% (active) | -0.422% (active) | 21% | 10.1% | 6.69% (active) | -29.4% (active) | 14.6% | 4.63% (active) | -28.1% (active) | 1.78% (active) | 13.8% | 43.6% | 16.9% | 0.738% (active) | 25.5% | 6.75% (active) | 19.7% | 9.16% (active) | 9.13% (active)
CCCCN1C(=O)/C(=c2\sc3n(c2=O)C2C(NN=3)N(CC)C(=O)N2CC)c2cc(Cl)ccc21 (stereo unspecified) | 80.7% | 82% | 63% | 132% | 64.5% | 50.7% | 27.6% | 72.2% | 74.5% | 14.1% | 70.2% | 95.6% | 92.7% | 89.7% | 106% | 65.3% | 71.8% | 66.9% | 79.4% | 75%
COc1cccc(-c2nn(-c3ccccc3)cc2-c2ccnc(N3CCN(C(=O)Nc4ccc(F)cc4)CC3)c2)c1 | 62.1% | 67.4% | 34.4% | 92.9% | 67.6% | 49.2% | 56.9% | 31.8% | 19.3% | 24.8% | 21.4% | 48.8% | 97.6% | 51.2% | 107% | 79.1% |  | 85.8% | 33.4% | 3.31% (active)
CNC(=O)c1cc(-c2ccc(NC(=O)Nc3ccc(N4CCN(C)CC4)c(C(F)(F)F)c3)cc2)nc2cccnc12 | -74% (active) | -73.4% (active) | -81% (active) | -89.1% (active) | -94.6% (active) | -80.4% (active) | 40.9% | -15.1% (active) | -30.5% (active) | -45.4% (active) | -35.8% (active) | -84% (active) | -88.6% (active) | -82.4% (active) | 59.7% | -83.9% (active) |  | -55.7% (active) | -21.6% (active) | -18.8% (active)
Cn1cc(-c2cc(N)n3nc(-c4cn(C)c5ccc(Br)cc45)cc3n2)c2cc(Br)ccc21 | 90.7% | 90.3% | 81.8% | 133% | 92.2% | 79% | 102% | 22.8% | 48.9% | -13.5% (active) | 64.3% | 86.8% | 100% | 86.1% | 110% | 76.4% | 109% | 111% | 86.5% | 101%
N#Cc1c(-c2ccc(Cl)cc2)nc(SCc2ccc(F)cc2)nc1N1CCNCC1 | 73.7% | 52.2% | 51.3% | 92.7% | 36% | 49.8% | 65% | 37% | 7.99% (active) | -48.5% (active) | -36.9% (active) | 38.6% | 86% | 78.7% | 117% | 39.1% | 37.9% | 83.3% | 51.2% | 71.3%
CCCSc1nc(Nc2ccc(/C(C)=N\NC(N)=S)cc2)c(C#N)c(-c2ccc(OC)cc2)n1 | 74.8% | 33.5% | 28.3% | 33.4% | 47.2% | -7.3% (active) | 101% | 89.2% | 80.4% | 74.2% | 71.9% | 30.7% | 94.5% | 28% | 97.3% | 81% | 67.3% | 25.3% | 56% | 86.6%
CCCC(=O)NC(c1cccnc1)c1cc(C)c2cccnc2c1O (stereo unspecified) | 31.5% | 45.7% | 26.6% | 45.5% | 20.2% | 28% | 63.1% | 20.7% | 18.8% | 22.3% | 53.5% | 14% | 53.6% | 29.7% | 43.4% | 30.6% | -0.275% (active) | 71.8% | 23.7% | 29.7%
COc1ccc(NC(=O)c2sc3nc(-c4cnccn4)cc(-c4cccs4)c3c2N)cc1 | 87.6% | 80.8% | 52.3% | 105% | 43.8% | 36.4% | 49.5% | 94.6% | 83.5% | 71.6% | 74.2% | 71.7% | 93.1% | 82.1% | 23.1% | 86.3% | 76.8% | 73.7% | 78.2% | 67.8%
Fc1ccc(-c2cc3nc(C(Cl)Cl)nc(-c4ccccc4)n3n2)cc1 | 1.49% (active) | 52% | 3.9% (active) | -23.9% (active) | -27.2% (active) | -17.5% (active) | -59.9% (active) | 55.7% | 23.6% | 3.78% (active) | -16.1% (active) | 8.61% (active) | -20.3% (active) | -16.9% (active) | -18.6% (active) | 46.5% | -43.1% (active) | -18% (active) | 10.6% | 22.1%
CC(C)(C)Nc1nc2c(OCCc3ccccc3)cccn2c1-c1ccc(Cl)cc1 | 5.46% (active) | 10.3% | 0.0667% (active) | 20.8% | 8.77% (active) | 29.3% | 56% | 6.47% (active) | 4.83% (active) | 1.41% (active) | -16.1% (active) | 26.3% | 29.4% | 18.2% | 42.2% | 23.8% |  | 70.3% | 4.99% (active) | 8.79% (active)
COc1cc(-c2nc3ccc(-c4nnc(SCC(=O)Nc5ccc(C(C)=O)cc5)o4)cc3[nH]2)cc(OC)c1OC | 94% | 92.8% | 85.2% | 121% | 98.9% | 92.7% | 95.4% | 104% | 110% | 96.5% | 108% | 94.9% | 99.9% | 111% | 112% | 99.3% |  | 103% | 107% | 103%
COc1ccc(/C=C/C(=O)c2ccc(NC(=O)CSc3nnc(-c4ccc5nc(-c6ccc(Cl)cc6)[nH]c5c4)o3)cc2)cc1 | 103% | 93.4% | 87.5% | 136% | 102% | 97.4% | 111% | 59.9% | 64.4% | 80.5% | 64.4% | 79.5% | 107% | 103% | 106% | 95.3% | 111% | 94.7% | 107% | 78%
Cn1cc(-c2cc(N)n3nc(-c4cn(C)c5ccc(F)cc45)cc3n2)c2cc(F)ccc21 | 93.5% | 11.8% | 21.2% | 48.7% | -38.6% (active) | 56.5% | 72.6% | 3.2% (active) | 3.58% (active) | -16.2% (active) | 13.5% | 20% | 88.5% | 23.6% | 128% | 42.7% | -0.991% (active) | 18.5% | 66.5% | 22.5%
C[C@@H]1CN(c2ccc3ncc(C#Cc4cncc(C(=O)Nc5ccc(CN6CCN(C)CC6)c(C(F)(F)F)c5)c4)n3n2)C[C@H](C)O1 | -18.9% (active) | -26.7% (active) | -87.9% (active) | -91.1% (active) | -94% (active) | -94.1% (active) | -90.4% (active) | 3.83% (active) | 1.65% (active) | -24.3% (active) | -2.52% (active) | 0.405% (active) | -35.4% (active) | -10.1% (active) | -76.5% (active) | -5.72% (active) | -48.3% (active) | -37% (active) | -8.65% (active) | 15%
COC1CCN(Cc2ccc3c(NNC(=O)c4cnccn4)nc4cc(F)ccc4n23)C1 (stereo unspecified) | 29.9% | 24.1% | 18.6% | 40.8% | 14.1% | 16.8% | 30.6% | 1.87% (active) | 8.05% (active) | 1.51% (active) | 20.2% | 14.4% | 49.9% | 21% | 38.1% | 24.2% | 5.16% (active) | 68.5% | 24% | 24.2%
